Results on four compounds are retold here after PubChem BioAssay (EPA / NIEHS).

The nature of experiment [1]: ATG_TAL_CIS: Attagene CIS-FACTORIAL HepG2 Assay for human TAL Basal Promoter (AID 2282966; active means hit-call score of the fitted dose curve at least 0.9, where 1 is the maximum; inactive means score below 0.9;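 further: background control endpoint measuring basal TAL promoter reporter mRNA not a specific factor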). The following applies: HepG2 Attagene cis-factorial TAL promoter reporter; actives raise or lower the signal. The gist of the method:
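HepG2 cells were transiently transfected with promoter-driven multiplexed reporter units and dosed for 24 h. Reporter mRNA was measured by RT-PCR with capillary electrophoresis fluorescence; bidirectional fits used DMSO as baseline, serving as a background control.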

Experiment [2] can be described thus: ATG_TGFb_CIS: Attagene CIS-FACTORIAL HepG2 Assay for human Transforming Growth Factor (TGF) (AID 2282967; active means hit-call score of the fitted dose curve at least 0.9, where 1 is the maximum; inactive means score below 0.9). The following applies: HepG2 Attagene CIS TGFb reporter, mRNA transcription; actives raise or lower the signal. The method, boiled down: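 HepG2 cells transiently transfected with cis-promoter-driven multiplexed reporter units; 24 h compound exposure. Reporter mRNA measured by RT-PCR, 6-FAM labeling, HpaI digestion and capillary electrophoresis; bidirectional fit versus DMSO baseline.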

Experiment [3] is described as follows: ATG_VDRE_CIS: Attagene CIS-FACTORIAL HepG2 Assay for human Vitamin D Receptor Element (VDRE) (AID 2282968; active means hit-call score of the fitted dose curve at least 0.9, where 1 is the maximum; inactive means score below 0.9). The following applies: HepG2 VDRE cis-reporter transcription, actives raise or lower the signal. The gist of the method:
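HepG2 cells transiently transfected with cis-element reporter units, dosed 24 h; reporter mRNA measured by RT-PCR, 6-FAM labeling, HpaI digestion and capillary electrophoresis. Activity fitted bidirectionally against DMSO baseline.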

In experiment [4] the target is Nuclear receptor subfamily 1 group I member 3 (Homo sapiens) (UniProt Q14994). The experiment in a line: ATG_CAR_TRANS: Attagene TRANS-FACTORIAL HepG2 Assay for human Constitutive Androstane Receptor (CAR) (AID 2282969).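 Further: activators raise reporter mRNA above DMSO so AC50 marks induction.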 As to conditions: HepG2 Attagene TRANS-FACTORIAL CAR reporter. The gist of the method: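 HepG2 cells transiently transfected with multiplexed GAL4-UAS reporter units expressing chimeric NR-Gal4 proteins; compound exposure 24 h. Reporter mRNA measured by RT-PCR, 6-FAM labelling, HpaI digestion and capillary electrophoresis; gain-of-signal fitted against DMSO baseline.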
Chain of Nuclear receptor subfamily 1 group I member 3 (Homo sapiens) (Q14994 whole entry, looked up, the tested form may be a part): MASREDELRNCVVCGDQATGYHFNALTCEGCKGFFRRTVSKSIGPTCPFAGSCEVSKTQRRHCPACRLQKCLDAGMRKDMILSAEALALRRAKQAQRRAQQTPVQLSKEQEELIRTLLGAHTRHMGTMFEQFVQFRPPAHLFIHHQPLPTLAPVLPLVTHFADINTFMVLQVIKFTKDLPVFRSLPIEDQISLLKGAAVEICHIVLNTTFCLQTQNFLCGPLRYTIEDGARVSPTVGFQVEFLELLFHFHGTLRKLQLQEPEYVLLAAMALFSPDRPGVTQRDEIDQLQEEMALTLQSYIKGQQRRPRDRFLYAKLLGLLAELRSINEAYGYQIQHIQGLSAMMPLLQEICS

Experiment [5] addresses Steroid hormone receptor ERR1 (Homo sapiens) (UniProt P11474). The experiment in a line: ATG_ERRa_TRANS: Attagene TRANS-FACTORIAL HepG2 Assay for human Estrogen-Related Receptor alpha (ERRa) (AID 2282971). As to conditions: HepG2 Attagene TRANS reporter, ERRa transactivation. The method, boiled down: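 HepG2 cells transiently transfected with multiplexed GAL4-UAS reporter units reading chimeric ERRa-Gal4 activity; 24 h compound exposure. Reporter mRNA measured by RT-PCR, 6-FAM labelling, HpaI digest and capillary electrophoresis; gain of signal fitted versus DMSO baseline.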

Experiment [6] deals with X-box-binding protein 1 (Homo sapiens) (UniProt P17861). Kind of experiment: ATG_Xbp1_CIS: Attagene CIS-FACTORIAL HepG2 Assay for human X-box Binding Protein 1 (XBP1) (AID 2282972; active means hit-call score of the fitted dose curve at least 0.9, where 1 is the maximum; inactive means score below 0.9). The following applies: HepG2 XBP1 cis-element reporter, Attagene multiplex; actives raise or lower the signal. The method, boiled down:
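HepG2 cells transiently transfected with cis-regulated multiple reporter transcription units; endogenous transcription factor activity measured 24 hours after chemical dosing. Reporter mRNA quantified by RT-PCR, 6-FAM primer extension, HpaI digestion and capillary electrophoresis; bidirectional fitting versus DMSO.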

A short description of experiment [7]: ATG_M_19_TRANS: Attagene TRANS-FACTORIAL HepG2 Assay for M19 Transcription Factor (Internal Marker) (AID 2282974). As to conditions: HepG2 Attagene TRANS-FACTORIAL M19 internal marker reporter. The gist of the method:
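Transfected HepG2 (GAL4-UAS MRTUs), 24 h compound, TriZol RNA, DNase-treated RT, reporter PCR, FAM label, HpaI digest, CE fluorescence; gain vs DMSO.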

The nature of experiment [8]: ATG_GAL4_TRANS: Attagene TRANS-FACTORIAL HepG2 Assay for GAL4 (Internal Marker) (AID 2282976). The following applies: HepG2 Attagene TRANS GAL4 internal marker reporter. The gist of the method:
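HepG2 cells transiently transfected with multiplexed GAL4-UAS reporter constructs were dosed for 24 h. Reporter mRNA was measured by RT-PCR, 6-FAM primer extension, HpaI digestion and capillary electrophoresis, and gain of signal was fitted relative to DMSO.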

Experiment [9] addresses Glucocorticoid receptor (Homo sapiens) (UniProt P04150). Kind of experiment: ATG_GR_TRANS: Attagene TRANS-FACTORIAL HepG2 Assay for human Glucocorticoid Receptor (GR) (AID 2282978).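 Further: activators score as hits since higher reporter transcript over DMSO is fitted.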 The following applies: HepG2 Attagene TRANS GR reporter, mRNA transcription. The gist of the method:
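After 24 h incubation with test chemical, transfected HepG2 cells were lysed for RNA; reporter cDNA was amplified, FAM-labelled, HpaI-digested and sized on a capillary analyser. Signal gain relative to DMSO was scored.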

Experiment [10] has as its target Bile acid receptor (Homo sapiens) (UniProt Q96RI1). Kind of experiment: ATG_FXR_TRANS: Attagene TRANS-FACTORIAL HepG2 Assay for Farnesoid X Receptor (FXR) (AID 2282979).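 Further: hits raise reporter mRNA above DMSO so AC50 marks FXR activation.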 The following applies: HepG2 Attagene TRANS FXR-GAL4 reporter transcription. The gist of the method: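 HepG2 cells transiently transfected with reporter constructs in which a chimeric FXR-GAL4 protein drives a GAL4-UAS reporter; 24 h compound exposure. Reporter mRNA measured by RT-PCR, FAM labelling, HpaI digestion and capillary electrophoresis; gain-of-signal versus DMSO.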

Experiment [11] concerns the target Oxysterols receptor LXR-alpha (Homo sapiens) (UniProt Q13133). The experiment in a line: ATG_LXRa_TRANS: Attagene TRANS-FACTORIAL HepG2 Assay for human Liver X Receptor alpha (LXRa) (AID 2282980). As to conditions: HepG2 Attagene TRANS reporter, LXRa transactivation. The method, boiled down:
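HepG2 cells were transiently transfected with multiplexed reporter units driven by chimeric LXRa–GAL4 fusion proteins, then dosed for 24 h. Reporter mRNA was quantified by RT-PCR, fluorescent labelling and capillary electrophoresis; gain of signal fitted against DMSO baseline.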

The target of experiment [12] is Hepatocyte nuclear factor 4-alpha (Homo sapiens) (UniProt P41235). Kind of experiment: ATG_HNF4a_TRANS: Attagene TRANS-FACTORIAL HepG2 Assay for human Hepatocyte Nuclear Factor 4 alpha (HNF4a) (AID 2282982). The following applies: HepG2 HNF4a transactivation reporter, mRNA readout. The method, boiled down:
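HepG2 cells transiently transfected with multiplexed GAL4-UAS reporter units responsive to chimeric NR-GAL4 proteins; compound exposure 24 h. Reporter mRNA quantified by RT-PCR, 6-FAM labelling, HpaI digestion and capillary electrophoresis; gain of signal versus DMSO baseline.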

Experiment [13] in a line: ATG_M_06_TRANS: Attagene TRANS-FACTORIAL HepG2 Assay for M06 Transcription Factor (Internal Marker) (AID 2282983).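 Further: reporter transcript level by RT-PCR then capillary electrophoresis fluorescence.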 The following applies: HepG2 Attagene TRANS M06 internal marker reporter. The gist of the method:
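HepG2 cells transiently transfected with multiplexed GAL4-UAS reporter transcription units; after 24 h compound exposure, reporter mRNA measured by RT-PCR, FAM-labelled primer extension, HpaI digestion and capillary electrophoresis. Gain-of-signal fitted versus DMSO baseline; background control readout.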

Experiment [14] in a line: ATG_M_32_TRANS: Attagene TRANS-FACTORIAL HepG2 Assay for M32 Transcription Factor (Internal Marker) (AID 2282984). As to conditions: HepG2 Attagene TRANS M32 internal marker reporter. The gist of the method:
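HepG2 cells transiently transfected with multiple GAL4-UAS reporter transcription units, dosed for 24 hours; reporter mRNA quantified by RT-PCR, 6-FAM primer extension, HpaI digestion and capillary electrophoresis. Gain-of-signal fitted versus DMSO baseline; internal background-control marker.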

Experiment [15] addresses Nuclear receptor subfamily 4 group A member 2 (Homo sapiens) (UniProt P43354). The experiment in a line: ATG_NURR1_TRANS: Attagene TRANS-FACTORIAL HepG2 Assay for human Nuclear Receptor Related Protein 1 (NURR1) (AID 2282985). As to conditions: HepG2 Attagene TRANS reporter, mRNA readout. The method, boiled down: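 HepG2 cells transiently transfected with GAL4-UAS reporter units and chimeric NR-Gal4 constructs; chemical exposure 24 h. Reporter mRNA quantified by RT-PCR, fluorescent labelling and capillary electrophoresis; gain of signal fitted relative to DMSO baseline.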

Experiment [16] concerns the target Transcriptional activator Myb (Homo sapiens) (UniProt P10242). The experiment in a line: ATG_Myb_CIS: Attagene CIS-FACTORIAL HepG2 Assay for human Myeloblastosis (Myb) Proto-Oncogene Transcription Factor (AID 2282986; active means hit-call score of the fitted dose curve at least 0.9, where 1 is the maximum; inactive means score below 0.9). The following applies: HepG2 Attagene CIS-FACTORIAL Myb reporter transcription; actives raise or lower the signal. The method, boiled down:
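After 24 h of compound dosing, total RNA from transfected HepG2 cells is reverse-transcribed and the reporter sequences amplified, labeled and separated by capillary electrophoresis. Values come from bidirectional fitting against DMSO.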

Experiment [17] concerns the target Nuclear respiratory factor 1 (Homo sapiens) (UniProt Q16656). Kind of experiment: ATG_NRF1_CIS: Attagene CIS-FACTORIAL HepG2 Assay for human Nuclear Respiratory Factor 1 (NRF1) Orphan Gene (AID 2282987; active means hit-call score of the fitted dose curve at least 0.9, where 1 is the maximum; inactive means score below 0.9). The following applies: HepG2 NRF1 cis-element reporter, Attagene multiplex; actives raise or lower the signal. The gist of the method: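 Measured: fluorescent reporter-specific RT-PCR products from transfected HepG2 cells, separated by capillary electrophoresis. Exposure lasted 24 h. Analysis used bidirectional curve fitting with DMSO as negative control.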

Experiment [18] in a line: ATG_NFI_CIS: Attagene CIS-FACTORIAL HepG2 Assay for human Nuclear Factor I (NFI) (AID 2282989; active means hit-call score of the fitted dose curve at least 0.9, where 1 is the maximum; inactive means score below 0.9). As to conditions: HepG2 cis-regulatory reporter, NFI response element transcription; actives raise or lower the signal. The method, boiled down:
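HepG2 cells transiently transfected with cis-element-driven multiplexed reporter transcription units, dosed for 24 h. Reporter mRNA quantified by RT-PCR, fluorescent labelling, HpaI digestion and capillary electrophoresis; bidirectional fit versus DMSO baseline.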

Experiment [19] concerns the target Estrogen receptor (Homo sapiens) (UniProt P03372). Kind of experiment: ATG_ERa_TRANS: Attagene TRANS-FACTORIAL HepG2 Assay for human Estrogen Receptor alpha (ERa) (AID 2282970). The following applies: HepG2 Attagene TRANS ERa GAL4 reporter, mRNA. The method, boiled down:
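HepG2 cells transiently transfected with multiplexed GAL4-UAS reporter units; ERa activity read via exogenous chimeric NR-Gal4 protein. After 24 hour compound exposure, reporter mRNA measured by RT-PCR with 6-FAM labelling and capillary electrophoresis; gain-of-signal fitted relative to DMSO.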

“And” between values parts separate entries of the source, which are not always exact repeats. Equal values may be shown once. Results filed as inconclusive are left out. A structure can be active in one record and inactive in another. The source made the active and inactive calls. How the source made its calls, unless noted: active means hit-call score of the fitted dose curve at least 0.9, where 1 is the maximum; inconclusive means response in the unintended direction; inactive means score below 0.9.

Chain of Nuclear respiratory factor 1 (Homo sapiens) (Q16656 whole entry, looked up): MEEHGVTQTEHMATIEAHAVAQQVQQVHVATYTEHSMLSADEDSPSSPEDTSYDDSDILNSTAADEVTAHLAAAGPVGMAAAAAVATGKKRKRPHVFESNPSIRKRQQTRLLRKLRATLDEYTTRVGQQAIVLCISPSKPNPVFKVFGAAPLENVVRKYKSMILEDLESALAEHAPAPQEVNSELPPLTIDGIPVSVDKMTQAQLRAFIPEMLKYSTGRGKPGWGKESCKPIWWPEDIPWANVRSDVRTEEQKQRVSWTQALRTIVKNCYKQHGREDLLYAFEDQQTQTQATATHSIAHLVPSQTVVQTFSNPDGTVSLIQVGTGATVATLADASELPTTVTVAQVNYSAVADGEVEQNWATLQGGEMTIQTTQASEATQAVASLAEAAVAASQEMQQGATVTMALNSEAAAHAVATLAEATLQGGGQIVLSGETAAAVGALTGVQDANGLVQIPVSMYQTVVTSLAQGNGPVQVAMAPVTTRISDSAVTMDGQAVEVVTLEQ
Chain of Glucocorticoid receptor (Homo sapiens) (P04150 whole entry, looked up): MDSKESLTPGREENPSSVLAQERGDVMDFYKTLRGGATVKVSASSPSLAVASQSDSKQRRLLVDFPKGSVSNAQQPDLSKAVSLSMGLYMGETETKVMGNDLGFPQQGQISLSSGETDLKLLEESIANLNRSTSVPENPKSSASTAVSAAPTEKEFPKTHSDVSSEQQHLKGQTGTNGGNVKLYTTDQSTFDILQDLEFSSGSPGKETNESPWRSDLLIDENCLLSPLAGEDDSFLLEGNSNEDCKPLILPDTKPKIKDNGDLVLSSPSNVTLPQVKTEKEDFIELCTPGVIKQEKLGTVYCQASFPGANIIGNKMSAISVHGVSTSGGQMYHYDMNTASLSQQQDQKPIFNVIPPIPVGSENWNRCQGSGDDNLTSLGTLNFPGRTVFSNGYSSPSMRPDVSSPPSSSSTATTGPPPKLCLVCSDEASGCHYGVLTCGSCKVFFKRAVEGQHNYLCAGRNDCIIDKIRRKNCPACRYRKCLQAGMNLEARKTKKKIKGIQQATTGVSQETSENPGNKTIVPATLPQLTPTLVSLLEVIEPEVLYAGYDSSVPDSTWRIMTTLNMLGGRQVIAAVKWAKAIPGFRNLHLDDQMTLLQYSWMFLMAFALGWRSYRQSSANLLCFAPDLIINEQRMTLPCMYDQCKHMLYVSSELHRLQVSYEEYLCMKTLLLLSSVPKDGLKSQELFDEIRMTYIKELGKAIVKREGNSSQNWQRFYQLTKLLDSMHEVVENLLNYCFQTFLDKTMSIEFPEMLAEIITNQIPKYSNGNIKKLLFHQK
Chain of Hepatocyte nuclear factor 4-alpha (Homo sapiens) (P41235 whole entry, looked up, the tested form may be a part): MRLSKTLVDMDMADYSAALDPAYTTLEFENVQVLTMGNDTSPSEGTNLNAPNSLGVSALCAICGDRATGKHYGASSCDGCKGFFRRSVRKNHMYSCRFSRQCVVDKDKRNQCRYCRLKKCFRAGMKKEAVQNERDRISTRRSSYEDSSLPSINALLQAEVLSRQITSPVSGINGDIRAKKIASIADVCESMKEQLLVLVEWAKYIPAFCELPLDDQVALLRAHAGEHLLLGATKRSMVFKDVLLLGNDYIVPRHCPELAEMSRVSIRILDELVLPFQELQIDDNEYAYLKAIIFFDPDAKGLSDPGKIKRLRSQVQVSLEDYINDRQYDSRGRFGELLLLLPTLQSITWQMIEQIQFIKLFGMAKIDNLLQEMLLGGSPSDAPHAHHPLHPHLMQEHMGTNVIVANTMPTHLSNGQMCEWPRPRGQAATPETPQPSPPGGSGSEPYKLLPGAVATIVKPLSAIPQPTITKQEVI
Chain of Steroid hormone receptor ERR1 (Homo sapiens) (P11474 whole entry, looked up, the tested form may be a part): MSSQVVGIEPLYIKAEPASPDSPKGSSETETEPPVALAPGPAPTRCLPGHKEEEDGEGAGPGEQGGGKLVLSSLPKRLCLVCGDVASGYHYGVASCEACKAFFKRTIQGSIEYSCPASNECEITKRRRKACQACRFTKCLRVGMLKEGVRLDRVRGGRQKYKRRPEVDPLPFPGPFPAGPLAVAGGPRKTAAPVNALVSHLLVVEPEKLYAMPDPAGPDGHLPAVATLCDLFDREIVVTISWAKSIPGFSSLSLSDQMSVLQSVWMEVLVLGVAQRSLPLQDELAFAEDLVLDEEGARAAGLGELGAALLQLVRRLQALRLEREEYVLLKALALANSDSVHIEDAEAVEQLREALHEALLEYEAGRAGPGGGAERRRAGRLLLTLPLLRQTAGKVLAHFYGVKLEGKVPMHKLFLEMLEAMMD
Chain of Nuclear receptor subfamily 4 group A member 2 (Homo sapiens) (P43354 whole entry, looked up, the tested form may be a part): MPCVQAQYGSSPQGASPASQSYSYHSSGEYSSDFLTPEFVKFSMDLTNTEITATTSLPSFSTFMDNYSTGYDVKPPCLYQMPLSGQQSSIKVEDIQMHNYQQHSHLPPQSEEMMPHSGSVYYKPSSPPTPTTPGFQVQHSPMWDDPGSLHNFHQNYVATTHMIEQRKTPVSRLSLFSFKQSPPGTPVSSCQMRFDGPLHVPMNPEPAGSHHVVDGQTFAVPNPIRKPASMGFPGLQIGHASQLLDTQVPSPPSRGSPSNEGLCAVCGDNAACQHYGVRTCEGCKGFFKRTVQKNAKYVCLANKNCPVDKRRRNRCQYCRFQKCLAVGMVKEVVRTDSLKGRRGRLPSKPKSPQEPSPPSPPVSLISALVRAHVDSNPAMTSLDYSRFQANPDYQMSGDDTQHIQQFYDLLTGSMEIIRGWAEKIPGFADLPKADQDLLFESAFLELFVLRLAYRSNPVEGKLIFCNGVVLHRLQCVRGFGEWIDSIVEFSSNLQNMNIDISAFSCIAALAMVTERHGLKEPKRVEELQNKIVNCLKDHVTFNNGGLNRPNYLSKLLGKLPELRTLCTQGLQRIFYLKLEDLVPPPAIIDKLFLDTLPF
Chain of Transcriptional activator Myb (Homo sapiens) (P10242 whole entry, looked up): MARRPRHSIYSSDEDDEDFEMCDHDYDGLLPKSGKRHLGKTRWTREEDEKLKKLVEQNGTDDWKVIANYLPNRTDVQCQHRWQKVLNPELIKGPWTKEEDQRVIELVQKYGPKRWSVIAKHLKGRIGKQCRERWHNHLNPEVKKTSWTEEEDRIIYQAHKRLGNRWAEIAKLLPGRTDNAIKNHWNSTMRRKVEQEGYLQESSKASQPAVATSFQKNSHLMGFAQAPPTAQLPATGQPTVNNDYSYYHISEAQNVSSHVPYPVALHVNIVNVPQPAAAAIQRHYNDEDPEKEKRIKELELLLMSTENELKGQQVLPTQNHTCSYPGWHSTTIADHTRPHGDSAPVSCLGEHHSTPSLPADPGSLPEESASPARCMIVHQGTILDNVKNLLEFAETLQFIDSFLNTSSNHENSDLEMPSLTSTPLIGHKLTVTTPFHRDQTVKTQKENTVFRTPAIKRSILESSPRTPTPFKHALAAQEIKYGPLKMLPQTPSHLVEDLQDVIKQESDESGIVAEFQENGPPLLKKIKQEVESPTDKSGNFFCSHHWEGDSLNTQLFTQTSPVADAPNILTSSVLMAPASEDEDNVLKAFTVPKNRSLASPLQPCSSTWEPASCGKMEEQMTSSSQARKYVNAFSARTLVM
Chain of X-box-binding protein 1 (Homo sapiens) (P17861 whole entry, looked up): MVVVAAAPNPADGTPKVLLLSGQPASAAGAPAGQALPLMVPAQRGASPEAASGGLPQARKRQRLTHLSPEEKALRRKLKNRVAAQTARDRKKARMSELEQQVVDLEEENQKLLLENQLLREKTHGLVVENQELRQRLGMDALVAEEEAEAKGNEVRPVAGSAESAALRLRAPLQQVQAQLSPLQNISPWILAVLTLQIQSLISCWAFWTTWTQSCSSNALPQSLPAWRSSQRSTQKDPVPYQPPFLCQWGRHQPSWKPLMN
Chain of Bile acid receptor (Homo sapiens) (Q96RI1 whole entry, looked up, the tested form may be a part): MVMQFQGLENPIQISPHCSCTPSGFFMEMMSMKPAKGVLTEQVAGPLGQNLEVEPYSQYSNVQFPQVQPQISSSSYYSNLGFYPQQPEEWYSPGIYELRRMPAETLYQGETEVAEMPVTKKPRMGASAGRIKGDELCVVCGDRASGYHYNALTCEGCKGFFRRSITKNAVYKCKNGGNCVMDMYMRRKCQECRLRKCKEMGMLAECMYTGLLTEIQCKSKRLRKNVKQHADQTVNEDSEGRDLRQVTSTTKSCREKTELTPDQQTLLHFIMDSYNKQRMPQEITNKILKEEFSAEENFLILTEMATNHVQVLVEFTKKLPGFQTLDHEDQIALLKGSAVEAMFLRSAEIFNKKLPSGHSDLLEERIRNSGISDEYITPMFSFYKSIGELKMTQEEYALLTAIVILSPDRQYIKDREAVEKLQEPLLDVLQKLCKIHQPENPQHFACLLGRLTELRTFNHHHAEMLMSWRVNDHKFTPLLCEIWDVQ
Chain of Oxysterols receptor LXR-alpha (Homo sapiens) (Q13133 whole entry, looked up, the tested form may be a part): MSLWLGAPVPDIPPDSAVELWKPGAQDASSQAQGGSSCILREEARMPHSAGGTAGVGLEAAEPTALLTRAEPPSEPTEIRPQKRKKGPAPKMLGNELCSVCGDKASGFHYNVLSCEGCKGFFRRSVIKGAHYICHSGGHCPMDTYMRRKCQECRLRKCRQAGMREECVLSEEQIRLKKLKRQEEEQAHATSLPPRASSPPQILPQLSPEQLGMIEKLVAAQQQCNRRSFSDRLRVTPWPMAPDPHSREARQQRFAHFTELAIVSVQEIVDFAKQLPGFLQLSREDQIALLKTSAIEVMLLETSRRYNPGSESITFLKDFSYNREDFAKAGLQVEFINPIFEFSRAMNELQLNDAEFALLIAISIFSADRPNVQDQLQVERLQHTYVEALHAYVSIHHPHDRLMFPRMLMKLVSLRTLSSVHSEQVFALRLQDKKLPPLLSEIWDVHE

Regarding `C[Si](C)(C)C(F)(F)C(F)(F)C(F)(F)F`, the outcome in experiment [1], in [2], in [3], in experiment [4], in experiment [5] and in [6] was inactive. Besides, the compound was called inactive in experiment [7], in experiment [8], in experiment [9], in experiment [10], in [11] and in [12]. For the same compound, the compound was classed as inactive in experiment [13], in [14], in [15], in [16], in experiment [17] and in [18].
Take `FC(F)=C(F)C(F)(F)C(F)(F)C(F)(F)C(F)(F)C(F)(F)C(F)(F)F`: the outcome in [1], in [2], in [3], in experiment [4], in [5] and in experiment [6] was inactive. The outcome in experiment [7], in experiment [8], in experiment [9], in [10], in experiment [11] and in [14] was inactive. Besides, the call in [15], in experiment [16], in [17] and in [18] was inactive.
`Cc1cccc(O)c1C`: the outcome in experiment [1], in experiment [2], in experiment [3], in experiment [4], in [5] and in experiment [6] was inactive. For the same compound, the result in [7], in experiment [8], in [9], in [10], in [11] and in experiment [12] was inactive. Besides, the result in experiment [14], in [15], in [16], in [17] and in experiment [18] was inactive. Moreover, the AC50 in experiment [19] was 38.5 µM (active) and 46 µM (active).
For the compound `OCc1c[nH]c2ccccc12`, the result in experiment [1], in experiment [2], in [4], in [5], in [6] and in [7] was inactive. In addition, the compound was called inactive in [8], in [10], in experiment [11], in experiment [12], in experiment [13] and in [14]. The call in experiment [15], in [16], in experiment [17] and in experiment [18] was inactive. Besides, the AC50 was 5.32 µM (active) [middle of 5 runs] in experiment [3]; 18.8 µM (active) and 14.4 µM (active) in experiment [15]; 27.2 µM (active) in experiment [17].
